From PubChem BioAssay AID1671190 (National Center for Advancing Translational Sciences (NCATS), 2021) come the findings set out here.

SMILES strings stand for the structures. Out of some 580,000 compounds screened, about 6,100 (1.1%) were called active. Another 15% or so got no clear call; they are omitted. What follows is part of a selection rich in actives, with near analogues and random picks from the rest. Values without a mark were called inactive. Calls come from the whole dose curve; as a rule, active = well fitted inhibition curve with a large enough effect; inconclusive = small, poorly fitted or top-dose-only effect, or another doubt; inactive = no such curve, though single readings can be large or run the other way.
% is set by controls: 0 for no effect and ±100 for the full control effect; potency is the fitted concentration of half-maximal effect.

Polyunsaturated fatty acid lipoxygenase ALOX12 (Homo sapiens), sequence (P18054 whole entry, looked up): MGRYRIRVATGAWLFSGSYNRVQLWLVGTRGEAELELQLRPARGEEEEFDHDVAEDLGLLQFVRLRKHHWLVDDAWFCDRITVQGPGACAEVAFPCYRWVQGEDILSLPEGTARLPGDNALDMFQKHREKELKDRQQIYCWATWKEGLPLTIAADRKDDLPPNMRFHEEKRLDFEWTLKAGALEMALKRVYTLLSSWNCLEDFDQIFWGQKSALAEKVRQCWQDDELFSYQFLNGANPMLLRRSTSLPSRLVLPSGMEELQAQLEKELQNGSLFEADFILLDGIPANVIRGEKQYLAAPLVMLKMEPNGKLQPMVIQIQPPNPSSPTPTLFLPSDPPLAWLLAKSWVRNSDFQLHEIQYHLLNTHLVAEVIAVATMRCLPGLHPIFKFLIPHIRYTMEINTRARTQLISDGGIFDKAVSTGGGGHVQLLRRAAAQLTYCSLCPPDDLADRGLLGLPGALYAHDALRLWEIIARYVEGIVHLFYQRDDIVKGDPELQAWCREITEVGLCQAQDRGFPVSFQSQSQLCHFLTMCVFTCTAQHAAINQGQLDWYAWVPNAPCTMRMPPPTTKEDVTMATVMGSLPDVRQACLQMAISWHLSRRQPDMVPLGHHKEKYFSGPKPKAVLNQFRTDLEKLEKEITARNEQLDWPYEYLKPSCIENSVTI

The assay concerns the target Polyunsaturated fatty acid lipoxygenase ALOX12 (Homo sapiens) (UniProt P18054). Put plainly: Primary qHTS assay for inhibitors of human arachidonate 12S-lipoxygenase (ALOX12): Round 2. The note with it: purified 12hLO, xylenol orange hydroperoxide absorbance; series mostly up to 108 µM; activity change, negative = inhibition: at the top concentration. An outline of the steps: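 Hydroperoxide product was detected by ferrous iron/xylenol orange as the 573 to 405 nm absorbance ratio. Arachidonic acid at 40 uM (final) was turned over for 30 min at room temperature by 150 nM human 12hLO, pH 7.0 Hepes buffer, after 15 min compound preincubation.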
`N#Cc1ccccc1CN1C(=O)S/C(=C/c2cccn2-c2cccc(C(=O)O)c2)C1=O`: the “activity change, negative = inhibition” value was 29.1%.
The same measure, in the same setting: the same measure for `C/C=C/C=C/C(=O)NCc1cccs1`: -25.4%; for `O=C(Nc1ccc2c(c1)CCC2)c1cc2c(s1)CN(C1CC1)C2`: 327%.
For the molecule `NC(=O)C1CCN(C(=O)c2ccc3c(=O)n(Cc4cccc(Br)c4)c(=S)[nH]c3c2)CC1`, the Potency was 44.7 µM (active).
Regarding `CC(Sc1cc(F)ccc1F)C(=O)Nc1ccnn1C(C)C` (stereo not given), the “activity change, negative = inhibition” value was -13.5%.
In the case of `CCCCNC(=S)N/N=C1\CCCCc2ccccc21`, the Potency was 31.6 µM (active).
With `O=C(Nc1ccc2nc(N3CCCC3)sc2c1)c1ccc(F)cc1`, the “activity change, negative = inhibition” value was 2.62%.
Same read-out and setting: the figure for `CCn1cc(C#N)c(=O)n(Cc2noc(-c3ccc(Cl)cc3)n2)c1=O` is -30.4%; for `Cc1nn2c(c1-c1ccnn1C(C)C)N(C(=O)c1ccc(Oc3ccccc3)cc1)CCC2` it is 51.4%; for `CCCN(CC(F)(F)F)C(=O)c1ccc(NC(=O)NC(C)C)cc1` it is -27.5%.
With `COC(=O)C1=C(C)N=C2SC=C(CC(=O)NCc3ccccc3F)N2C1c1ccccc1Cl` (stereo not given), the “activity change, negative = inhibition” value is 13.3%.
As to `Cn1c(-c2sccc2OCc2cccc(C(F)(F)F)c2)n[nH]c1=S`, the Potency is 28.2 µM (active).
As for `O=C(c1cccc(Cl)c1)N1CCC2(CC1)NCc1ccccc1NC2=O`, the “activity change, negative = inhibition” value was 3.75% [at 6.33 µM].
Turning to `Cc1ccc(NC(=O)c2c(NC(=O)CCC(=O)O)sc3c2CCCCC3)cc1`, the Potency was 20 µM (active).
Turning to `O=C1C(Cl)=C(Oc2ccccc2)C(=O)c2ccccc21`, the Potency is 11.2 µM (active).
As to `CC1(C)C2CC[C@]3(C)C(CC=C4[C@@H]5C[C@@](C)(CO)CC[C@]5(C(=O)O)CC[C@]43C)[C@@]2(C)CC[C@@H]1O` (stereo not given in full), the “activity change, negative = inhibition” value was 15.7%.
On the same count and under the same terms, the same measure for `Cc1ccsc1C1C(C#N)=C(N)OC2=C1C(=O)CC(C)C2` (stereo not given): -15.6%.
Consider `Cc1cc(S(=O)(=O)N2CCCC2c2nnc3ccccn23)ccc1Br` (stereo not given), for which the “activity change, negative = inhibition” value was -1.64%.
In the case of `Cc1noc(/C=C/c2ccco2)c1S(=O)(=O)N1CCC(C(=O)N2CCc3ccccc32)CC1`, the Potency was 14.1 µM (active).
For `CN(c1ccccc1)c1cc(=O)c2ccnc(Nc3cccc([S+](C)(=O)[O-])c3)c2o1`, the Potency was 56.2 µM (active).
`Cc1ccc(S(=O)(=O)NC(C)c2cccs2)cc1` (stereo not given): the “activity change, negative = inhibition” value is 3.7%.
Still for that read-out and setting: the same measure for `Cc1ccc(S(=O)(=O)N2CCN(Cc3cccc(C)c3O)CC2)cc1`: 365%.
Still for that read-out and setting: the same measure for `Cc1cc(Br)ccc1NC(=O)C1CCCCC1`: 0.587%; for `COc1ccc(C(O)(C2CCCCC2)C(CN2CCCC2)c2ccccc2)cc1` (stereo not given): 0%; for `COc1ccc(Cl)cc1NC(=O)CCc1ncc(-c2ccc(C)cc2)o1`: -24.8%.
With `COc1ccc(C(=O)CSc2n[nH]c(N)n2)cc1`, the “activity change, negative = inhibition” value is 0%.
Turning to `CCc1ccc(Nc2ncc3c(n2)CC(c2ccco2)CC3=O)cc1` (stereo not given), the “activity change, negative = inhibition” value was -1.98%.
Same read-out and setting: the same measure for `CCc1ccccc1NC(=O)CSc1nc2c(=O)[nH]cnc2n1CC`: -4.33%; for `CCOC(=O)c1c(C)c(CCC(=O)NCCN2CCOCC2)c(C)n1C`: -3.28%; for `CCC(=O)Oc1ccc2cc(-c3ccccc3)c(=O)oc2c1`: 20.5%.
The same measure, in the same setting: the figure for `Cc1[nH]c2ccccc2c1C(=O)CSc1nnc(CC(C)c2ccccc2)o1` (stereo not given) is -13.7%; for `COc1ccc(C(=O)NCCSc2ccccc2C)cc1` it is 0%; for `Cc1ccc(-c2csc(N(Cc3ccco3)C(=O)c3cccs3)n2)cc1` it is -3.04%.
With `O=C(C[C@@H]1CCNC[C@@H]1Cc1cc(-c2ccc(F)cc2)on1)NCCN1CCOCC1`, the “activity change, negative = inhibition” value is 10.7% [at 176 µM].
With `O=C(CSc1nnc(Cc2ccccc2)n1-n1cccc1)Nc1ccccc1`, the “activity change, negative = inhibition” value was -10.4%.
In the case of `O=C1C(=O)N(CCCN2CCOCC2)C(c2ccc([N+](=O)[O-])cc2)/C1=C(\O)c1ccc2c(c1)OCCO2` (stereo not given), the “activity change, negative = inhibition” value is -19.6%.
Turning to `CC1(C)CC(=O)C(CCS(=O)(=O)OCC(F)(F)C(F)F)(CCS(=O)(=O)OCC(F)(F)C(F)F)C(=O)C1`, the “activity change, negative = inhibition” value is 2.97%.
Same read-out and setting: the same measure for `O=C(NC1CCS(=O)(=O)C1)c1cc2ccccc2oc1=O` (stereo not given): -5.29%.
The same measure, in the same setting: the figure for `Cc1c(S(=O)(=O)N2CCCC2c2cccc(F)c2)cnn1C(F)F` (stereo not given) is 4.32%; for `COc1ccc(-c2noc(C(=O)O)c2[C@@H](C)NS(=O)(=O)c2ccccc2)cc1` it is 24.3% [at 176 µM]; for `CC(C)(C)NC(=O)C(Sc1ccccc1)c1ccccc1` (stereo not given) it is -8.61%.
On to `C[C@]12CCC3=C4CCC(=O)C=C4CC[C@@H]3[C@H]1CC[C@@]2(O)CC#N`, for which the Potency was 19.3 µM (active).
For `C=C(Br)CNCc1ccccc1`, the “activity change, negative = inhibition” value was -24.8%.
The same measure, in the same setting: the figure for `Cc1cccc(NC2=NC(c3cccnc3)n3c(nc(C)cc3=O)N2)c1` (stereo not given) is 39.2%.
For `Cc1ccc(CN2CCC3(Cc4ccccc4CNC3=O)C2)cc1` (stereo not given), the Potency was 28.2 µM (active).
As for `Cc1cc(C(=O)OCC(=O)NC(=O)c2ccccc2)c2ccccc2n1`, the Potency entry is “inactive”.
In the case of `CCS(=O)(=O)n1nc(-c2ccccc2)nc1SCc1ccccc1`, the Potency was 28.2 µM (active).
Consider `Cc1cc(Cl)ccc1NC(=S)NCCCN1CCCC1=O`, for which the “activity change, negative = inhibition” value was -17.6%.
On the same count and under the same terms, the same measure for `O=C(O)c1cc(-c2ccc3ccccc3n2)nc2ccc3ccccc3c12`: 2.92%; for `COc1ccc(Cl)cc1NC(=O)/C(C#N)=C/c1coc2ccc(Cl)cc2c1=O`: -20.8%.
